In PubChem BioAssay:
Activity calls are given as the source filed them.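 How the source made its calls, unless noted: active means fluorescence slope after compound addition differing from the mean of all screened samples at 99.7% confidence, in either direction; inactive means the rest.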

Key:
[1] = inhibitors of TNFa-induced NFkB p65 translocation, primary screen, imaging, HUVEC, MLSMR starter and 10KST1 sets (AID 438;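 active means inhibition above 20% together with a positive visual image hit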;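 further: compound added about 3h40 before a 20 min TNFalpha stimulation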;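 on inhibition: signal is the nuclear over cytoplasmic p65 intensity ratio per well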); conditions: HUVEC TNFa-induced p65 nuclear translocation; cell count: measured here: nuclei count (cytotoxicity indicator), at 2.08 µM; inhibition: at 2 µM, stronger effect = higher value, 0% TNFa-plus-vehicle, 100% no-TNFa wells
[2] = inhibitors of mutant huntingtin aggregation, primary screen, imaging, exon1htt(103Q)mCFP cells, high-content imaging (AID 483;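 active means visual image review flags a hit and inhibition of aggregation exceeds 20%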;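 further: compound exposure lasted 3 days before fixation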;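 on nuclei count: percent of the per-plate median nuclei count of sample wells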); conditions: exon1htt(103Q)mCFP cell line, aggregate imaging, at 2 µM; inhibition of aggregation: stronger effect = higher value; nuclei count: measured here: cell count, toxicity
[3] = inhibitors of E-selectin induction by TNFa, primary screen, imaging, HUVEC, immunofluorescence, MLSMR starter and 10KST1 sets (AID 487;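 active means visually confirmed hit in the image check and inhibition above 20%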;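 on inhibition: signal is fraction of cell area covered by stained E-selectin grains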;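 on nuclei count: 100% = median nuclei count of all wells on the same plate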); conditions: HUVEC TNFalpha-induced E-selectin immunofluorescence imaging, at 2 µM; inhibition: stronger effect = higher value; nuclei count: measured here: cell number, toxicity
[4] = target: Voltage-gated potassium channel subunit beta-2 (Rattus norvegicus) (UniProt P62483); assay: KvBeta enzyme negative modulators, primary screen, biochemical, NADPH fluorescence (AID 622;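 active means fluorescence slope higher than the sample average by over 3 SD, cut at about -0.22 in these data, passing the limit was not always enough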;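 further: slope of raw intensity against log time taken from 70 to 1610 s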); conditions: recombinant KvBeta, 4-cyanobenzaldehyde reduction, at 10 µM, stronger effect = higher value
[5] = target: Voltage-gated potassium channel subunit beta-2 (Rattus norvegicus) (UniProt P62483); assay: KvBeta positive modulators, primary screen, biochemical, NADPH fluorescence (AID 623;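 active means NADPH fluorescence slope more negative than the mean of all samples by about 3 SD, 99.7% confidence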;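 further: fluorescence intensity change per second fitted from 20 to 320 s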); conditions: Recombinant KvBeta, NADPH fluorescence decrease slope, 10 min; at 10 µM; stronger effect = lower value
[6] = target: Alpha-2C adrenergic receptor (Homo sapiens) (UniProt P18825); assay: modulators of alpha2C/GIRK thallium flux, primary screen, cell-based, HEK293 alpha2C/GIRK1/2 (AID 624); conditions: thallium flux BTC fluorescence, at 10 µM, actives lie on both sides;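 further: slope of fluorescence ratio to pre-addition baseline per second over 15 to 24 s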
[7] = inhibitors of Sendai virus-induced IRF3 signaling, primary screen, TLR/RLR signaling modifier project, cell-based, Sendai virus stimulus, luciferase, 10K MLSCN set (AID 602276;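 active means inhibition at or above 50% at 10 µM; inactive means inhibition below 50%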;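 further: firefly luciferase from ISG56 promoter only with Renilla not read in this screen; 0% = Sendai virus plus DMSO and 100% = medium plus DMSO without virus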); conditions: HEK293 RL24 IRF3 luciferase reporter, at 10 µM, stronger effect = higher value
[8] = inhibitors of poly I:C-induced TLR3 signaling, primary screen, cell-based, poly I:C stimulus, luciferase, 10K MLSCN set (AID 602277;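 active means inhibition of the reporter signal at or above 50%; inactive means inhibition below 50%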); conditions: HEK293-TLR3 RL24 IRF3 luciferase reporter, at 10 µM, stronger effect = higher value

Alpha-2C adrenergic receptor (Homo sapiens), sequence (P18825 whole entry, looked up): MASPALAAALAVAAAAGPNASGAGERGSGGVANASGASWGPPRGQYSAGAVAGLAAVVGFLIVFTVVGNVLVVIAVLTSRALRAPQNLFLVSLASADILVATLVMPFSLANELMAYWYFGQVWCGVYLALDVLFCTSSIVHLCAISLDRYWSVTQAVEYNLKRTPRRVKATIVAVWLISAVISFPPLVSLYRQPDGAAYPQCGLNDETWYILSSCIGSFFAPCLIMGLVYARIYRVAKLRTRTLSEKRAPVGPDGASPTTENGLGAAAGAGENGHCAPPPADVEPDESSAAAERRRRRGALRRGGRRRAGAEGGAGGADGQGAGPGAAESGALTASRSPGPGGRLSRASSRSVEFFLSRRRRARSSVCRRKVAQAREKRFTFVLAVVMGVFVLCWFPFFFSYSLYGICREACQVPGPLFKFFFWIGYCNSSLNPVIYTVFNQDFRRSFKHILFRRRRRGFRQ
Voltage-gated potassium channel subunit beta-2 (Rattus norvegicus), sequence (P62483 whole entry, looked up): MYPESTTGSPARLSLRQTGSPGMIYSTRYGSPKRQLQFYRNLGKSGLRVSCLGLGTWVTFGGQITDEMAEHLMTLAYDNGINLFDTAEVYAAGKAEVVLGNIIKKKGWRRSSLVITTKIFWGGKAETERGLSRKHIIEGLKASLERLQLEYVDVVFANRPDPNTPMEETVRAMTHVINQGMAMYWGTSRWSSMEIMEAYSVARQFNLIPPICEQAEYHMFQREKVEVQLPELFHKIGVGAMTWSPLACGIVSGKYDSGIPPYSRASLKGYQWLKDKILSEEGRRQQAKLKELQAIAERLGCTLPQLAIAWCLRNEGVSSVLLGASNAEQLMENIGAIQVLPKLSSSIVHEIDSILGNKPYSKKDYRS

Row | Compound | cell count [1] | inhibition [1] | inhibition of aggregation [2] | nuclei count [2] | inhibition [3] | nuclei count [3] | fluorescence slope [4] | NADPH fluorescence slope [5] | slope [6] | inhibition [7] | inhibition [8]
1 | COC(=O)c1ccc(NC(=O)CN2CCN(c3ccc(Cl)cc3)CC2)cc1 | 355 | -11.2% (inactive) | 12.9% (inactive) | 101% | 8.1% (inactive) | 91.5% | -0.571 (inactive) | 1.7e-05 (inactive) | 0.00455 (inactive) | 20.2% (inactive) | 21.5% (inactive)
2 | Cc1ccc(C(=O)N2CCN(C(=O)c3ccc(C)c(C)c3)C(C)C2)cc1C (stereo not drawn) | 409 | -0.7% (inactive) | -2.3% (inactive) | 94.3% | -179% (inactive) | 200% | -0.264 (inactive) | -5.3e-05 (inactive) | 0.00164 (inactive) | 4.92% (inactive) | 22.7% (inactive)
3 | O=C(CSCc1ccccn1)Nc1ccccc1 | 312 | -8% (inactive) | 21.9% (inactive) | 95.1% | 4.8% (inactive) | 98.8% | -0.437 (inactive) | -4.9e-05 (inactive) | 0.00582 (inactive) | -30.9% (inactive) | -49% (inactive)
4 | O=C(OCC(=O)c1ccccc1Br)c1ccccn1 | 308 | 2.7% (inactive) | -3.7% (inactive) | 98.4% | -10.2% (inactive) | 95.3% | -0.536 (inactive) | -4.2e-05 (inactive) | 0.00716 (inactive) | 3.27% (inactive) | 26.5% (inactive)
5 | CCOC(=O)N1CCC(NC(=O)c2ccc(CS(=O)(=O)c3c(Cl)cccc3Cl)o2)CC1 | 608 | -3.7% (inactive) | 10.7% (inactive) | 94.3% | -44.1% (inactive) | 104% | -0.611 (inactive) | 2.7e-05 (inactive) | 0.00587 (inactive) | 16.5% (inactive) | 0.288% (inactive)
6 | COc1cccc(-n2c(SCC(=O)Nc3cc(C)on3)nc3c([nH]c4ccccc43)c2=O)c1 | 600 | 8% (inactive) | -10.2% (inactive) | 89.7% | -41% (inactive) | 118% | -0.539 (inactive) | -7.7e-06 (inactive) | 0.00757 (inactive) | 24% (inactive) | 28.7% (inactive)
7 | COc1ccc(N(CC(=O)NCCSC(C)(C)C)S(C)(=O)=O)c(OC)c1 | 387 | -1.4% (inactive) | 12.9% (inactive) | 104% | -18.2% (inactive) | 120% | -0.537 (inactive) | 0.000155 (inactive) | 0.00708 (inactive) | 18.9% (inactive) | 20.9% (inactive)
8 | COc1ccccc1Nc1nc(N)nc(-c2cc3ccccc3o2)n1 | 153 | 1.2% (inactive) | -7.1% (inactive) | 89.1% | 25.7% (inactive) | 85.7% | -0.332 (inactive) | -3.9e-05 (inactive) | 0.00555 (inactive) | -39.9% (inactive) | -99.9% (inactive)
9 | CN(C)CCCOC(=O)CCc1ccccc1 | 317 | -11.5% (inactive) | 4.5% (inactive) | 95.6% | -26.3% (inactive) | 111% | -0.312 (inactive) | -3.9e-05 (inactive) | 0.00462 (inactive) | -0.368% (inactive) | 5.94% (inactive)
10 | O=C(CN1CCN(c2ccccn2)CC1)N1c2ccccc2CCc2ccccc21 | 568 | 3.3% (inactive) | -0.5% (inactive) | 103% | 46.8% (inactive) | 99.5% | -0.341 (inactive) | -5.2e-05 (inactive) | 0.0046 (inactive) | 13% (inactive) | 15.9% (inactive)
11 | CCOc1ccc(C(C)=O)cc1COc1ccc(-n2cnnn2)cc1 | 407 | -8.7% (inactive) | 18.3% (inactive) | 80.8% | 25.1% (inactive) | 132% | -0.617 (inactive) | -6.6e-05 (inactive) | 0.00398 (inactive) | 1.13% (inactive) | -2.41% (inactive)
12 | Cn1c(=O)[nH]c(=O)c2c1nc(CN1CCN(c3cccc(Cl)c3)CC1)n2CCc1ccccc1 | 683 | -9.7% (inactive) | 6.6% (inactive) | 107% | -90.8% (inactive) | 87.9% | -0.587 (inactive) | 8.1e-06 (inactive) | 0.00654 (inactive) | -13.9% (inactive) | -0.338% (inactive)
13 | CC(=O)C1=C(C)Nc2ncnn2C1c1cccc(OCc2ccccc2)c1 (stereo not drawn) | 610 | 0% (inactive) | 2.1% (inactive) | 103% | -51.7% (inactive) | 122% | -0.559 (inactive) | 4.9e-06 (inactive) | 0.0069 (inactive) | 11.8% (inactive) | 29% (inactive)
14 | COc1ccccc1N(CC(=O)Nc1cccnc1)S(C)(=O)=O | 623 | 9.2% (inactive) | 20.5% (inactive) | 92.6% | 58.2% (inactive) | 34.6% | -0.408 (inactive) | -6.4e-05 (inactive) | 0.00671 (inactive) | 7.85% (inactive) | 17.6% (inactive)
15 | CN1CCN(C(=O)c2ccc(CS(=O)(=O)c3c(Cl)cccc3Cl)o2)CC1 | 652 | -0.5% (inactive) | 11.9% (inactive) | 96.9% | -24.1% (inactive) | 137% | -0.515 (inactive) | -2.9e-05 (inactive) | 0.00604 (inactive) | 16.8% (inactive) | 24.4% (inactive)
16 | Cc1nc2ccc(CCO)cc2s1 | 419 | 8% (inactive) | 2.9% (inactive) | 93.2% | -162% (inactive) | 112% | -0.652 (inactive) | 3.1e-05 (inactive) | 0.00546 (inactive) | 5.43% (inactive) | 4.05% (inactive)
17 | CC(=O)Oc1ccc(-c2ccc(C(=O)O)cc2)cc1 | 385 | -6.5% (inactive) | 17.9% (inactive) | 99.6% | 35.1% (inactive) | 102% | -0.315 (inactive) | -7.2e-06 (inactive) | 0.00672 (inactive) | 4.99% (inactive) | 14.8% (inactive)
18 | CCOC(=O)c1ccccc1NC(=O)N1CCn2c(C)ccc2C1CC (stereo not drawn) | 383 | 2.8% (inactive) | -42% (inactive) | 105% | -50.1% (inactive) | 110% | -0.579 (inactive) | -3.2e-05 (inactive) | 0.00545 (inactive) | -0.392% (inactive) | 8.3% (inactive)
19 | COCCCNC(=O)C1CCN(C(=O)Nc2ccc(Cl)cc2)CC1 | 577 | 5% (inactive) | 18.9% (inactive) | 96.2% | 33.6% (inactive) | 82.1% | -0.457 (inactive) | 1.1e-05 (inactive) | 0.00588 (inactive) | 11.2% (inactive) | 34.3% (inactive)
20 | CCOC(=O)c1ccc(N=c2sc(C(=O)OC)cc(=O)n2Cc2ccco2)cc1 | 514 | -8% (inactive) | -5.9% (inactive) | 107% | 0.2% (inactive) | 112% | -0.608 (inactive) | -4.8e-05 (inactive) | 0.00678 (inactive) | -17.5% (inactive) | 77.4% (active)
21 | COc1ccc(N(CC(=O)Nc2ccc(F)c(Cl)c2)S(=O)(=O)c2c(C)noc2C)cc1 | 372 | 2.7% (inactive) | -8.2% (inactive) | 99% | -23.6% (inactive) | 104% | -0.425 (inactive) | 1.3e-05 (inactive) | 0.00672 (inactive) | 16.5% (inactive) | 21.7% (inactive)
22 | COc1ccc(S(=O)(=O)N2CCN(CC(=O)Nc3ccc(F)c(F)c3)CC2)cc1 | 322 | -7.6% (inactive) | 9.7% (inactive) | 94.6% | -62.9% (inactive) | 97.3% | -0.51 (inactive) | -2.7e-05 (inactive) | 0.00502 (inactive) | 22.7% (inactive) | 32% (inactive)
23 | O=C(C1CCCN(S(=O)(=O)c2cccc3nonc23)C1)N1CCC(Cc2ccccc2)CC1 (stereo not drawn) | 385 | -11.2% (inactive) | 3% (inactive) | 101% | 24.5% (inactive) | 59.6% | -0.304 (inactive) | -1e-05 (inactive) | 0.00394 (inactive) | 7.74% (inactive) | 25.7% (inactive)
24 | COc1ccc(CCn2c(NCCCN3CCOCC3)nc3c2c(=O)[nH]c(=O)n3C)cc1 | 395 | 2.1% (inactive) | -5.3% (inactive) | 110% | -6.4% (inactive) | 99.3% | -0.539 (inactive) | 2.7e-05 (inactive) | 0.00501 (inactive) | -6.62% (inactive) | -4.13% (inactive)
25 | CNC(=O)c1ccsc1NC(=O)c1ccccc1 | 512 | 4.7% (inactive) | 12.3% (inactive) | 91.6% | 7.3% (inactive) | 88.8% | -0.413 (inactive) | -1.9e-05 (inactive) | 0.00587 (inactive) | -11.3% (inactive) | -28.3% (inactive)
26 | O=S(=O)(NCc1ccccc1)c1ccc2c(c1)OCCO2 | 454 | -10.7% (inactive) | -10.8% (inactive) | 100% | -117% (inactive) | 121% | -0.599 (inactive) | -3.9e-05 (inactive) | 0.00569 (inactive) | -0.346% (inactive) | -1.95% (inactive)
27 | CCOC(=O)N1CCN(c2c(NCCN(C)Cc3ccccc3)c(=O)c2=O)CC1 | 578 | -2% (inactive) | 9.3% (inactive) | 105% | -62.3% (inactive) | 124% | -0.492 (inactive) | -1.8e-05 (inactive) | 0.00728 (inactive) | 1.64% (inactive) | 6.95% (inactive)
28 | CCn1c(SCC(=O)Nc2ccc(C(=O)OC)cc2)nnc1-c1cccs1 | 654 | 11.5% (inactive) | 24.6% (inactive) | 110% | 42.7% (inactive) | 106% | -0.379 (inactive) | -5.2e-05 (inactive) | 0.00499 (inactive) | 14.1% (inactive) | 12.6% (inactive)
